Screening data from PubChem BioAssay.
MITF inh = blocks human microphthalmia-associated transcription factor; O75030; AlphaScreen MITF homodimerization, bead proximity signal; inhibition, % at 2.6 µM; hit rate 0.91% among 650,000; AID 1259374; in the data active means inhibition above about 50%;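 further: 0% = vehicle wells with protein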
TEAD-YAP inh = TEAD-YAP interaction inhibition; hit rate 1.4% among 640,000; inhibition, % at 9.12 µM; HEK-TIYL cells, TEAD-Gal4/YAP UAS-luciferase luminescence; in the data active means inhibition above about 32%;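 further: 0% = median of test compound wells and 100% = reference inhibitor wells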
GPR151 activ = activators of human GPR151; PathHunter beta-arrestin GPR151 cells, luminescence; activation, % at 11.2 µM; hit rate 1% among 650,000; in the data active means activation above about 4.9%;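 further: 0% = median of compound wells and 100% = cells with positive control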
Target sequence (Q8TDV0 whole entry, looked up): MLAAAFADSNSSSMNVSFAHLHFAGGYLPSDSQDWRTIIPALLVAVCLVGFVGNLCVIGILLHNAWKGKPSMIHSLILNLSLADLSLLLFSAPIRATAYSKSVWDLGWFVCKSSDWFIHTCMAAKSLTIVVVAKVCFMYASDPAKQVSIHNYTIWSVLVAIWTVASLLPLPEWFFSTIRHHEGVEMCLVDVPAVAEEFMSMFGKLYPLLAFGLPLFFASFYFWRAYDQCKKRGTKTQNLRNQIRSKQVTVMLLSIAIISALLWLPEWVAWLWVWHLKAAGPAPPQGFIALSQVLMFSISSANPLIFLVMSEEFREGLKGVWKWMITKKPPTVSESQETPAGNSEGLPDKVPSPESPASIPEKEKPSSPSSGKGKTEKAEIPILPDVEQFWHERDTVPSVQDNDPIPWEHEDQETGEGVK
FBW7 activator = human FBW7 E3 ligase activation, primary screen | AlphaScreen FBW7–phospho-cyclin E peptide binding, activator screen | normalized activity (activation), % at 26.1 µM | hit rate 0.13% among 650,000 | Q969H0; in the data active means normalized activity above about 1.9%;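 further: purified mutant Fbw7 with reduced substrate affinity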
The depositor's hits bear a star; . = not tested or not shown. Most compounds without a hit are left out; they make up all but 3.5% or so of the library.

SMILES	MITF inh	TEAD-YAP inh	GPR151 activ	FBW7 activator
Cc1nccn1-c1cc(NCCNC(=O)Nc2ccc(F)c(Cl)c2)ncn1	3	78*	0	0
CC(C)C(=O)NC(C)c1nnc2n1CCN(Cc1ccc(-c3ccco3)cc1)CC2 (configuration not stated)	8	6	-1	1
O=C(/C=C/c1cccs1)c1ccc(N2CCOCC2)cc1	22	58*	-5	0
Cc1ccc(S(=O)(=O)N2CCCCC2CCNC(=O)C(=O)NCc2ccccc2)cc1 (configuration not stated)	3	46*	1	0
Cc1ccccc1NC(=O)c1sc(NC(=O)/C=C/c2ccccc2)nc1C	1	49*	2	0
CC[C@H](Cn1ncc2ccccc2c1=O)NC(=O)Cc1cc(OC)c(OC)c(OC)c1	-11	3	0	0
COc1ccc(-c2cc(CNC(=O)C3CC3)no2)cc1OC	6	-3	1	0
c1ccc(-c2nc(NC3CCCCC3)cc(C3CC3)n2)nc1	.	.	-1	.
O=C(CCCn1c(SCc2ccc(Cl)cc2)nc2ccccc2c1=O)NCc1cccc(Cl)c1	1	0	-1	0
Cc1cc(C)c(NS(=O)(=O)c2ccc3[nH]c(=O)oc3c2)c(C)c1	14	5	-1	6.3*
CCOc1ccc(-c2cc(C(=O)N/N=C/c3ccc(O)c(OCC)c3)[nH]n2)cc1	10	43*	4	0
CCSc1nc(-c2ccccc2)ccc1C#N	-5	-8	0	0
COc1cc(/C=C2\C(=O)ON=C2c2ccccc2)cc(OC)c1OC	13	-7	0	0
CCN(CCO)C(=O)CC1C(=O)NCCN1Cc1ccc(OC)c(OC)c1 (configuration not stated)	-6	1	3	0
COc1ccc(S(=O)(=O)N2CCN(C3CCC(C)CC3)CC2)cc1 (configuration not stated)	21	2	1	1
CC(O)(C#Cc1ccccc1)c1ccccc1 (configuration not stated)	-9	-2	0	0
COC(=O)C1=CN(C)C=C(C(=O)OC)C1c1cccc(OCc2ccccc2)c1	-21	-16	0	2
O=C(O)CCn1c(SCc2cc(=O)n3cc(Br)ccc3n2)nc2ccsc2c1=O	1	2	1	0
COc1ccc2c(c1)OCC(Cc1ccc(OC)c(OC)c1)C2=O (configuration not stated)	-1	48*	1	1
CCCOc1ccc(C(=O)Nc2cccc(-c3nc4cc(C)ccc4o3)c2C)cc1	-3	-7	1	0
Cc1ccc(S(=O)(=O)N/N=C/c2ccccc2O)cc1	-11	2	1	0
O=C(NN1C(=O)CCC1=O)c1ccccc1O	-17	47*	3	0
O=C(CCC(=O)N/N=C\c1ccccn1)N/N=C\c1ccccn1	21	10	1	0
Oc1ccc(CCNc2nc(Nc3ccccn3)nc3c2ncn3-c2ccsc2)cc1	12	46*	-1	0
NC(=O)c1ccccc1Nc1cc(NC(=O)Cc2ccc3ccccc3c2)ncc1C(F)(F)F	2	93*	-2	0
SMILES	MITF inh	TEAD-YAP inh	GPR151 activ	FBW7 activator
Cc1nc2ccccc2c2nc3ccccc3n12	-3	-2	1	0
Cc1c(C(=O)NC2CCCCC2)sc2ncn(CC(=O)N3CCCCC3C)c(=O)c12 (configuration not stated)	22	0	0	2.0*
Nc1ccc(Oc2cccc(Oc3ccc(N)cc3)c2)cc1	6	52*	0	0
N#CCSc1nc2cc(C(=O)NC3CCCCC3)ccc2c(=O)n1C1CCCCC1	-20	0	0	0
Brc1cccc(-c2nc3ccccc3[nH]2)c1	9	-51	-4	1.9*
Cc1cnc(Nc2ccccn2)nc1Nc1ccc(N2CCOCC2)cc1	8	7	1	-1
CC1=NN(C(=O)c2cc(O)cc(O)c2)C(O)(C(F)(F)F)C1 (configuration not stated)	-4	1	1	0
CCCCc1ccc(N/C(N)=N/c2nc(C)cc(C)n2)cc1	7	54*	2	0
COc1cccc(-c2csc3nnc(SCC(=O)c4ccc(NC(C)=O)cc4)n23)c1	10	3	0	13*
COc1cc(/C=C2/N=C(c3ccc(Cl)cc3)OC2=O)cc(Cl)c1OC(=O)c1ccccc1	10	7	1	0
Cc1nc2scc(-c3ccc(F)cc3)c2c(=O)n1-n1cccc1	-3	0	-1	0
CC(=O)Nc1ccc(Nc2ncnc3nc(-c4ccc(N5CCOCC5)nc4)[nH]c23)cc1	0	28	-1	0
Cc1nc2sccn2c1-c1csc(Nc2cccc(O)c2)n1	-7	37*	0	0
O=C(O)c1cc(S(=O)(=O)Nc2ccc3c(c2)OCCO3)c(Cl)cc1Cl	5	36*	1	0
C/C=C/C(=O)Nc1ccc(-c2ccc(NC(=O)/C=C/C)c(OC)c2)cc1OC	8	61*	0	1
O=C(CN1CCN(CC(=O)Nc2ccc(OCc3ccccc3)cc2)CC1)Nc1ccc(F)cc1	4	19	-1	0
CN(C)S(=O)(=O)c1cccc(NC(=S)N/N=C/c2ccc(OC(F)F)cc2)c1	2	-6	1	0
CCN(CC(=O)Nc1ccccc1C(F)(F)F)CC(=O)Nc1cccc2ccccc12	-1	28	2	0
O=C(Nc1ccc(Cl)cc1)c1cc2ccccc2cc1NS(=O)(=O)c1ccccc1	11	53*	1	0
COc1ccc(/C=C/C(=O)Nc2ccccn2)cc1	6	47*	-10	0
CCOC(=O)c1cnc2c(OC)cccc2c1NC1CCCCC1	5	55*	4	0
Cc1ccccc1OCCNc1cc(Cl)ccc1[N+](=O)[O-]	6	-1	1	0
CCC(C)Nc1c(-c2ccccc2)c(=O)c1=O (configuration not stated)	9	9	1	0
O=C(Nc1c(Cl)cc([N+](=O)[O-])cc1Cl)c1cc(Cl)ccc1O	0	67*	5	0
Cc1ccc2c(Cl)c(C(=O)Nc3ncccn3)sc2c1	3	51*	-4	1
SMILES	MITF inh	TEAD-YAP inh	GPR151 activ	FBW7 activator
COc1cc(NC(=O)c2cccc(-c3cccc(C(C)=O)c3)n2)cc(OC)c1OC	-3	36*	2	0
O=C(NC(c1ccc([N+](=O)[O-])cc1)c1cc(Cl)c2cccnc2c1O)c1cccnc1 (configuration not stated)	10	10	1	0
Cc1ccc(/C=N/NC(=O)c2cc(Br)ccc2OC(C)C)o1	-17	46*	-2	0
Cc1c(N)cccc1-c1nc2ccccc2s1	0	35*	-2	0
CCOC(=O)C1=C(C)N=c2s/c(=C/c3cc(Br)ccc3OC)c(=O)n2C1c1ccc2c(c1)OCO2 (configuration not stated)	-5	-4	-1	0
COc1cc(C(=O)N2N=C(C)CC2(O)C(F)(F)F)cc(OC)c1OC (configuration not stated)	-3	60*	1	0
Cc1ccc(-c2ncn(-c3ccc(Nc4nccc(-c5cncc(N6CCOCC6)c5)n4)cc3)n2)cn1	7	26	-1	0
COc1ccc2cc3cc(C(=O)NCCc4ccc(OC)c(OC)c4)oc3nc2c1	-13	45*	2	0
COC(=O)c1ccc(Nc2nc(NCc3ccco3)c3ccccc3n2)cc1	-12	75*	-6	0
Oc1ccc(CCNc2ncnc3nc(N4CCN(c5ccccn5)CC4)[nH]c23)cc1	10	39*	0	0
O=c1c2cnn(-c3ccccc3)c2nc(-c2ccccc2)n1-c1ccccc1	-4	-1	-1	0
